In all, about 290,000 compounds went through this assay and about 3,000 (1%) were called active. This excerpt belongs to a sample that is enriched for actives. Unmarked numbers belong to inactive results. Rule as the data show it: active = inhibition mostly above about 36% (no sharp cut-off); inactive = mostly below about 34%.

The nature of this test: inhibition of NOD1-driven NF-kB reporter – cell-based, luminescence, uHTS, primary screen (AID 1578).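 Also: HEK-293T reporter cells stimulated with the NOD1 agonist gamma-tri-DAP.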 Particulars: NOD1-driven NF-kB luciferase reporter cells, at 4 µM, stronger effect = higher value. For orientation: In a reporter assay the amount or activity of a reporter protein is the signal.
For `COc1ccc(O)c(-c2[nH]ncc2C(=O)c2cccc(C)c2)c1`, the inhibition was -6.8%.
Turning to `CC(C)c1ccc(C(=O)NCc2ccc(Cl)cc2)cc1`, the inhibition is -22.8%.
For `CCOC(=O)C1CCCN(C(=O)CNC(=O)Cn2ccc3ccccc3c2=O)C1` (stereo unspecified) the value was -4.8%; for `COC(=O)c1cc(CNC(=O)c2ccc(N3CCCC3)c([N+](=O)[O-])c2)ccc1OC`, -43.2%.
Under `O=C(CSc1nnc(CNC(=O)c2ccc(F)cc2)o1)NCCc1ccccc1` stands -16%; under `Cc1sc2nc(CSCC(=O)N(CCC#N)c3ccccc3)[nH]c(=O)c2c1C`, -2.8%.
Take `Cc1cc(O)c(C(=O)/C=C/c2ccccc2)c(=O)o1`: the inhibition was 0.7%.
Under `CCOC(=O)Cn1nc(C)c(NC(=O)COc2ccc([N+](=O)[O-])cc2)c1C` stands -8.3%; under `O=C(NCC1COc2ccccc2O1)C1CCCN(S(=O)(=O)c2cccc3cccnc23)C1` (stereo unspecified), 22.5%.
With `C=CCNC(=O)c1ccccc1NC(=O)COc1ccccc1`, the inhibition is 27.8%.
Under `COc1ccc(-c2csc(/C(C#N)=C\c3ccc(OC)c([N+](=O)[O-])c3)n2)cc1` stands -19.7%; under `O=C(COC(=O)/C=C/C(=O)N1CCN(c2ccccc2)CC1)NCc1ccc(F)cc1`, -5.2%; under `CC(C)(C)c1ccc(/C=C2\SC(=O)N(CCNC(=O)c3cccc(S(=O)(=O)N4CCOCC4)c3)C2=O)cc1`, 74.4% (active).
For `O=C(Nc1nc2cc3c(cc2s1)OCCO3)c1cccc(S(=O)(=O)N2CCOCC2)c1`, the inhibition is 5.8%.
As for `CSCC[C@H](NC(=O)[C@H]1CC[C@H](CNC(=O)[C@@H]2CCCN2)CC1)C(=O)O`, the inhibition was -8.2%.
For `COc1ccc(Cl)cc1NC(=O)N(C)Cc1c(C)nn(C)c1C` the value was -24.6%; for `O=C(COC(=O)CSCC(=O)N1CCCCC1)Nc1ccc(Cl)cc1`, 0%.
Regarding `Cc1ccccc1N(C(=O)Cc1ccsc1)C(C(=O)NC1CCCCC1)c1ccc(F)cc1` (stereo unspecified), the inhibition was -25.2%.
Regarding `CNC(=O)Nc1cccc(C(F)(F)F)c1`, the inhibition was -23%.
Under `O=c1[nH][nH]c(C(F)(F)F)c1C=NCc1cccc(Cl)c1` stands -0.4%.
`O=C(NC(=O)N1CCCCC1)c1ccccc1`: the inhibition was -30.9%.
Consider `COC(=O)CSc1ncnc2c1cnn2Cc1ccccc1`, for which the inhibition is 13.7%.
For `O=C(CN1C(=O)c2ccccc2C1=O)Nc1cc([N+](=O)[O-])ccc1O` the value was -38.7%; for `CCOC(=O)N1CCN(C(=O)Cn2nc(C)c3sc4ccccc4c3c2=O)CC1`, 53.1% (active); for `Cc1ccc(C(=O)NC2CC3CCCC(C2)N3Cc2ccccc2)cc1` (stereo unspecified), 59% (active).
Take `Cc1cccc(N2CCN(C(=O)NC3CCCCC3)CC2)c1C`: the inhibition is -19.6%.
As for `Cc1ccc(Oc2ccc(C(=O)NCc3ccncc3)cc2)cc1`, the inhibition is 38.4% (active).
Take `CC(C)N(C(=O)CO/N=C/c1cccc([N+](=O)[O-])c1)C(C)C`: the inhibition was -4.4%.
For `CCOC(=O)N/N=C/c1cn(CCCOc2ccc(C)cc2)c2ccccc12`, the inhibition was 31.1%.
For `CCOC(=O)C(=Cc1cn(C)c2ccc(S(=O)(=O)N(C)C)cc12)C(=O)OCC` the value was 29.1%; for `O=C(NNS(=O)(=O)c1ccc(F)cc1)C1CC(c2cccnc2)=NO1` (stereo unspecified), 51% (active).
For `CCc1cc(-c2[nH]ncc2-c2ccc(OC)cc2)c(O)cc1O` the value was 12.6%; for `COc1cccc(NC(=O)Nc2nc(SC)ns2)c1`, -38%; for `CS(=O)(=O)c1ccc(S(=O)CC(=O)Oc2ccc(Cl)cc2)c([N+](=O)[O-])c1` (stereo unspecified), 47.4% (active).
For `O=C(NC(=S)Nc1ccccn1)c1ccccc1` the value was -7.6%.
As for `CS(=O)(=O)c1nc(-c2ccccc2)cc(C(F)(F)F)n1`, the inhibition was -5.3%.
For `O=C1c2cccnc2C(=O)N1c1cccc(-c2nc3ccccc3o2)c1` the value was -23.4%.
Under `O=C1CC(N2CCC(c3nc4ccccc4[nH]3)CC2)C(=O)N1Cc1ccccc1` (stereo unspecified) stands -24.3%.
For `Cc1csc(NC(=O)CSc2nnc3ncccn23)n1` the value was -6.2%; for `COc1ccc(-n2ncc3c(N4CCCCC4)ncnc32)cc1`, 87% (active).
In the case of `CCCCS(=O)(=O)/C=C\C=C/S(=O)(=O)CCCC`, the inhibition was 97.7% (active).
As for `CCCCCNC(=O)c1c[nH]c2ccc(S(=O)(=O)N3CCC4(CC3)OCCO4)cc2c1=O`, the inhibition is -39.2%.
Under `O=C(O)c1ccc(N=Nc2c(-c3ccccc3)[nH]oc2=O)cc1` stands -2.7%.
Under `NC(=O)COC(=O)C1CSC2(c3ccc(F)cc3)CCC(=O)N12` (stereo unspecified) stands -7.5%; under `NCCc1nnc(SCC(=O)Nc2ccc(Br)cc2)o1`, -15.9%.
For `COCC1CCN(C(=O)c2cc(COc3ccc(OC)c4ccccc34)on2)C1` (stereo unspecified) the value was -73.2%; for `Cc1ccc(S(=O)(=O)c2nc(S(C)(=O)=O)sc2N2CCCCCC2)cc1`, 32.4%; for `COc1cc(OC)c(OC)cc1/C=C1\CCC(C2CCCC2)C1=O` (stereo unspecified), -28.9%.
Regarding `O=C1/C(=C/c2cccnc2)CCc2c1[nH]c1ccccc21`, the inhibition is 82% (active).
For `CC(C)(C)c1nc2cc(Cl)c([N+](=O)[O-])cc2o1` the value was -22.4%.
As for `Cc1nc(N2CCN(c3ccccc3)CC2)[nH]c(=O)c1Cc1ccccc1`, the inhibition was 8.4%.
Take `COc1ccc(S(=O)(=O)N(C)C)cc1NC(=O)[C@H](Cc1ccccc1)N1C(=O)c2ccccc2C1=O`: the inhibition is 2%.
For the compound `O=C(NCCc1ccc(Cl)cc1)c1ccc2nccnc2c1`, the inhibition was -33.2%.
For the compound `CC(=O)n1cc(N(C(=O)CCl)c2ccc(Cl)cc2)c2ccccc21`, the inhibition is 14.2%.
For the compound `CCc1ccc(NC(=O)CCCN2C(=S)NC(C)(C)CC2C)cc1` (stereo unspecified), the inhibition was -30.4%.
For the compound `N#Cc1ccc(OCC(O)CS(=O)(=O)c2ccccc2)cc1` (stereo unspecified), the inhibition is -22.8%.
On to `C[C@@H]1NC(=O)[C@H](CCC(=O)O)NC(=O)c2cc([N+](=O)[O-])cc(F)c2NCCC[C@@H](C(N)=O)NC1=O`, for which the inhibition is -18.8%.
For `COc1ccc(N(C)C(=O)c2cnc(N3CCN(c4ncccn4)CC3)c3ccccc23)cc1` the value was -20%; for `O=C(NCc1ccccc1)C1CCCN(S(=O)(=O)c2ccc(-n3cnnn3)cc2)C1` (stereo unspecified), 34.5%; for `NS(=O)(=O)c1cccc(NC(=O)CSc2nn(-c3ccccc3)c(=S)s2)c1`, 39.5%.
In the case of `Clc1ccc(CN2CCC(Cc3ccccc3)CC2)cc1`, the inhibition was -18.7%.

By inhibition is commonly meant the drop in the measured response relative to a control, in per cent.

Values taken from PubChem BioAssay AID1578 (Sanford-Burnham Center for Chemical Genomics, 2009).
